# Assay outcomes deposited in PubChem by National Center for Advancing Translational Sciences (NCATS).
# Pf growth 48h: P. falciparum growth inhibition at 48 hours (one generation). AID 504832. Potency, µM (doses to about 28.7 µM), without a hit: top-dose activity change, negative = inhibition, hits mostly inhibitors. 310,000 tested, 5.9% active. P. falciparum luciferase growth in erythrocytes, 48 h
#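 Erythrocytes infected with P. falciparum carrying an integrated firefly luciferase reporter (2% hematocrit, 0.1% parasitemia final) were exposed to compounds in RPMI 1640 with 0.5% Albumax at 37 C, 5% CO2. Growth inhibition was scored as reduced luminescence.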
# Pf growth 96h: inhibits malaria parasite growth, 96 h; P. falciparum luciferase reporter growth, 96 h; Potency, µM (highest dose often 28.7 µM), for the others: top-dose activity change, negative = inhibition, most hits filed as inhibitors; 320,000 tested, 6.9% active; AID 504834
#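 Cell-based qHTS: luciferase-tagged P. falciparum in erythrocytes (2% hematocrit, 0.05% parasitemia final) incubated with compounds for 96 hours, 37 C, 5% CO2; luciferase detection reagent then added and luminescence measured.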
# AMA1-RON2 inh: inhibitors of Plasmodium falciparum AMA1-RON2 interaction; Potency, µM (highest dose often 58.2 µM), inactives show at the highest dose activity change, negative = inhibition, actives largely listed as inhibitors; AlphaScreen AMA1-biotinylated RON2 peptide binding; 360,000 tested, 0.2% active;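 also: 0% = vehicle wells and -100% = peptide control; nearly all actives have a fitted effect of over 45% in size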
#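 AMA1 (3D7) with his tag at 25 nM final met compounds first, then biotinylated RON2 peptide at 25 nM; detection used donor plus acceptor beads, 10 µg/mL apiece, read by AlphaScreen after 30 min at room temperature.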
# VACV mCherry inh: vaccinia inhibition (mCherry reporter); Vaccinia virus mCherry reporter infection, fluorescence; Potency, µM (titrated, usually from 36.5 µM), for the others: top-dose activity change, negative = inhibition, usual class: inhibitors; 310,000 tested, 0.63% active; AID 720579; calls by dose curve; tested in A549 cells; also: nearly all actives have a fitted effect of over 35% in size
# VACV Venus inh: inhibitors of vaccinia virus (Venus reporter); AID 720580; Vaccinia virus Venus reporter expression, fluorescence; Potency, µM (series often up to 36.5 µM), for the others: top-dose activity change, negative = inhibition, most hits filed as inhibitors; 330,000 tested, 0.46% active; calls by dose curve; tested in A549 cells; also: nearly all actives have a fitted effect of over 30% in size
# * marks the source's active call; other numbers are inactive results; i = inactive; ? = inconclusive; . = not tested or not shown; [ ] = dose if it differs, or a comment. Rows were chosen to be rich in hits. Some 8.7% of all compounds tested hit in one or more screens of this group. Unless noted, calls follow the shape of the dose curve; as a rule, active = well fitted curve in the direction sought with a large enough effect; inconclusive = small, poorly fitted or top-dose-only effect, or another doubt; inactive = no such curve, though single readings can be large; an effect the other way counts as inactive or inconclusive. Unless noted, % is scaled to controls: 0 for no effect and ±100 for the full control effect; potency is read from the fitted curve at half-maximal effect.
SMILES,Pf growth 48h,Pf growth 96h,AMA1-RON2 inh,VACV mCherry inh,VACV Venus inh
CCOc1ccc(NC(=O)c2ccco2)cc1S(=O)(=O)N1CCCC1,?,?,-12%,-9%,-4%
CCN(CC)S(=O)(=O)c1ccc2c(c1)nc(SCC(=O)N1CCOCC1)n2-c1ccccc1OC,?,12µM*,-7%,.,.
Cc1cccc(CNC(=O)c2ccc(Cn3c(=O)c4cccn4c4cccnc43)cc2)c1,.,.,.,-14%,-14%
C=CCN1C(=O)CN=C1Nc1ccc(F)cc1,10µM*,?,10%,-15%,-2%
CCOc1ccc(-c2nnc3n2N=C(c2ccc(OC)cc2)CS3)cc1,?,2%,2%,.,.
CC(C)C[C@@H](COCc1ccc(F)cc1)N1CCN(C(=O)c2cccc(C(F)(F)F)c2)CCC1=O,.,.,4%,-16%,-8%
Cc1cc(NC(=O)COC(=O)C2COc3ccccc3O2)no1 (stereo not given),38%,10µM*,-7%,-13%,-6%
CCCCNC(=O)C1c2cc(OC)c(OC)cc2C(=O)N(C)C1c1cccs1 (stereo not given),-6%,2.1µM*,16%,-15%,-18%
CCOC(=O)c1c(NC(=O)CSc2ncnc3ccccc23)sc(C(C)=O)c1C,4%,-23%,-2%,-12%,5%
O=[N+]([O-])c1ccc2sc(SCc3nc4ccccn4c3Br)nc2c1,4%,-83%,.,.,.
Cc1cc(C)c2nc(NC(=O)c3ccc([N+](=O)[O-])o3)sc2c1,?,?,-2%,10µM*,?
CC(C)C[C@H](NC(=O)c1nc[nH]c1C(=O)N[C@@H](CCCCNC(=O)OC(C)(C)C)C(=O)OC(C)(C)C)C(=O)OCc1ccccc1,?,3.3µM*,112%,-20%,?
Cc1cccc(COC[C@H](Cc2ccccc2)N2CCN(C(=O)c3ccc(C(F)(F)F)cc3)CCC2=O)c1,.,.,-9%,3%,-1%
Cc1ccc(C(=O)COC(=O)Cc2ccccc2)cc1,10%,-31%,32%,-17%,-9%
COc1ccc(/C=C/C(=O)c2ccc(OC)cc2OC)c(OC)c1,?,3.7µM*,2%,4%,7%
COc1cccc(-n2cc(C(=O)Oc3cccc(C(F)(F)F)c3)c3ccccc3c2=O)c1,.,.,.,-13%,-15%
Cc1ccccc1CC1(CO)CCCN(Cc2ccn[nH]2)C1 (stereo not given),2%,12µM*,21%,-11%,3%
Cc1ccc(SC(C)C(=O)Nc2ccccc2-c2ccccc2)cc1 (stereo not given),-18%,13µM*,-1%,-20%,-19%
CNC(=O)C(=O)NCCC1CCCCN1S(=O)(=O)c1cccs1 (stereo not given),13%,2%,-7%,-9%,-11%
CCCn1cc(S(=O)(=O)c2ccccc2)c(=O)c2cc(F)c(N3CCCC(C)C3)cc21 (stereo not given),.,.,.,0%,-15%
COc1cc(CN2CC(=O)N(c3ccc(C)c(Cl)c3)C2=S)cc(OC)c1OC,2.1µM*,-1%,-3%,-18%,-2%
Clc1ccc(C2Nc3cccc4cccc(c34)N2)cc1Cl,?,-5%,2%,.,.
COc1ccccc1NC(=O)CN1C(=O)C(c2ccc(F)cc2)=NC1(C)C,.,.,.,-15%,-14%
O=C(Nc1cccc(-c2nc3ccccc3o2)c1)c1cccc2c(Cl)cccc12,.,.,.,-3%,-9%
CC(=O)C1=C(C)NC(SCC(=O)c2ccc(F)cc2)=C(C#N)C1CC(C)C (stereo not given),?,8.3µM*,-5%[2.32 µM],i,-17%
SMILES,Pf growth 48h,Pf growth 96h,AMA1-RON2 inh,VACV mCherry inh,VACV Venus inh
COc1ccccc1Nc1nnc(SCC(=O)N2CC(=O)Nc3ccccc32)s1,?,7.4µM*,8%[11.6 µM],-23%,-24%
Cc1cccc(C(=O)NCc2nc(-c3ccccc3NC(=O)C3CCCO3)oc2C)c1 (stereo not given),.,.,.,-9%,5%
Cn1c2ccccc2c2nn(-c3ccccc3)c(=O)cc21,1%,10µM*,6%,.,.
COc1cc(Cn2c(=O)sc3ccccc32)ccc1OCCC(C)C,.,.,.,-11%,-15%
CC1CCN(C(=O)c2[nH]cnc2C(=O)N[C@@H](Cc2ccccc2)C(=O)OC(C)(C)C)CC1,15%,51%,105%,-6%,-20%
CCOC(=O)c1ccccc1NC1c2ccccc2C(=O)N1c1ccc(C)cn1 (stereo not given),120%,-24%,-1%,11%,-15%
O=C1CSC(=S)N1c1cccnc1,.,13µM*,15%,3%,17%
Cc1cccc(Nc2ncnc3onc(-c4cccc(Cl)c4)c23)c1C,?,9.3µM*,16%,-3%,-12%
O=C(Nc1ccc(S(=O)(=O)N2CCOCC2)cc1)c1cc(-c2cc(Cl)ccc2O)n[nH]1,0.83µM*,1.3µM*,83%,.,.
O=S1(=O)N=C(N/N=C/C=C/c2ccccc2)c2ccccc21,?,13µM*,58%,-23%,-16%
O=C(N/N=C\c1cn(-c2ccccc2)nc1-c1ccccc1)c1ccc2c(c1)OCO2,?,12µM*,-7%,.,-35%
CCc1ccc(S(=O)(=O)/N=C2\C=C(Nc3ccc(O)cc3)C(=O)c3ccccc32)cc1,0.74µM*,?,25µM*,?,4µM*
CCCCCCSc1ccc(-c2nc3ccc(Cl)cn3c2NC2CCCCC2)cc1,.,.,10%,i,-17%
O=C(c1cccc(Cl)c1)n1nc(-c2cccnc2)nc1NCc1ccccc1,.,.,.,-17%,-15%
COc1ccc2[nH]c3c(c2c1)CCN1C(=O)C(CC(=O)NCCc2ccccn2)C[C@H](C(=O)N2CCCCC2)[C@@]31CCc1ccccc1 (stereo not given in full),.,.,3%,?,-28%
CCC(C)NC(=O)Cn1c(=O)n(Cc2ccc(C(=O)NCc3ccc(C)cc3)cc2)c(=O)c2ccccc21 (stereo not given),.,.,.,-7%,-10%
Clc1ccc(-c2cnnc(-c3ccccn3)n2)cc1,.,.,10µM*,?,?
CC(O)CNc1nc2sc3c(c2c(=O)n1Cc1ccco1)CCCCC3 (stereo not given),?,-4%,-14%,-15%,-4%
Cc1noc(C)c1CSc1nnc(-c2cc(Cl)ccc2Cl)n1N,21%,40%,-11%,-3%,4%
CC(=O)Nc1ccc(-n2cnnn2)cc1,16%,-12%,-14%,.,.
Cc1ccc(CCNC(=O)c2ccc(CSc3nc4ccncc4n3Cc3ccc(F)cc3)cc2)cc1,.,.,.,-14%,-21%
CCn1c(-c2ccccc2F)nc2cc(NC(C)=O)cc(C(=O)NC(c3ccccn3)C(F)(F)F)c21 (stereo not given),.,.,.,i,-29%
Cc1ccc(NP(=O)(Nc2ccc(C)cc2)Nc2ccc(C)cc2)cc1,12µM*,?,0%,i,-30%
